Assay results published in PubChem BioAssay (NCI).
Several values for one entry are separate records, joined by “and”; a condition that tells them apart may be missing. Equal entries are not always repeated. Compounds without any hit were thinned out: in the full panel of roughly 83,000, 20% have a hit.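 96-well plates, one dose, 48 hours. Percent growth reported; active if below 10.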

Tests used:
Test in all cases: NCI-60 one-dose screen, 48 h (100 = growth as untreated, 0 = no growth, -100 = all killed)
Conditions in all cases: 10 µM unless noted
HCT-15 colon = test system: HCT-15 colon
HT29 colon = test system: HT29 colon
SNB-75 CNS = test system: SNB-75 CNS
SNB-19 CNS = test system: SNB-19 CNS
PC-3 prostate = test system: PC-3 prostate
SK-MEL-5 melanoma = test system: SK-MEL-5 melanoma
UACC-62 melanoma = test system: UACC-62 melanoma
LOX IMVI melanoma = test system: LOX IMVI melanoma
SK-MEL-28 melanoma = test system: SK-MEL-28 melanoma
U251 CNS = test system: U251 CNS

Measured: growth

O=c1n(CC2CO2)c(=O)n(CC2CO2)c(=O)n1CC1CO1 (stereo not given)
inactive: HCT-15 colon 75.9% | HT29 colon 70.3% | SNB-75 CNS 66.3% | SNB-19 CNS 83.9% | PC-3 prostate 71.4% | SK-MEL-5 melanoma 86.7% | UACC-62 melanoma 66% | LOX IMVI melanoma 54.5% | SK-MEL-28 melanoma 88.7%

Cc1ccc(=O)[nH]n1
inactive: HCT-15 colon 110% and 105% | HT29 colon 108% and 99.5% | SNB-75 CNS 108% and 103% | SNB-19 CNS 93.9% | U251 CNS 99.7% and 92.4% | PC-3 prostate 96.3% and 92% | SK-MEL-5 melanoma 101% and 105% | UACC-62 melanoma 106% and 104% | LOX IMVI melanoma 94.7% and 107% | SK-MEL-28 melanoma 111% and 115%

CCOC(=O)c1c(C)cc(=O)oc1C
inactive: HCT-15 colon 102% | HT29 colon 103% | SNB-75 CNS 94% | SNB-19 CNS 96.2% | U251 CNS 98.3% | PC-3 prostate 92% | SK-MEL-5 melanoma 106% | UACC-62 melanoma 95.3% | LOX IMVI melanoma 105% | SK-MEL-28 melanoma 115%

O=C1OC(C(O)C(O)CO)C(O)=C1O (stereo not given)
inactive: HCT-15 colon 99.8% and 100% | HT29 colon 102% and 96.4% | SNB-75 CNS 100% and 90.4% | SNB-19 CNS 100% and 98.4% | PC-3 prostate 93.2% and 85.3% | SK-MEL-5 melanoma 97.2% and 106% | UACC-62 melanoma 103% and 99.8% | LOX IMVI melanoma 104% and 99.2% | SK-MEL-28 melanoma 118% and 107%

CC[C@H](CC[C@@H](C)[C@H]1CC[C@H]2[C@@H]3CC=C4C[C@@H](O)CC[C@]4(C)[C@H]3CC[C@]12C)C(C)C
inactive: HCT-15 colon 80.9% and 102% | HT29 colon 101% and 109% | SNB-75 CNS 81.3% and 101% | SNB-19 CNS 99.5% and 98.1% | U251 CNS 90.3% and 104% | PC-3 prostate 106% and 98.2% | SK-MEL-5 melanoma 95.2% and 105% | UACC-62 melanoma 96% and 101% | LOX IMVI melanoma 92.6% and 101% | SK-MEL-28 melanoma 99.9% and 103%

O=C(Cc1ccccc1)c1ccc(O)c(Cl)c1
inactive: HCT-15 colon 13.9% | HT29 colon 30.2% | SNB-75 CNS 72.7% | SNB-19 CNS 74.8% | U251 CNS 73% | PC-3 prostate 53.2% | SK-MEL-5 melanoma 27.5% | UACC-62 melanoma 26.8% | LOX IMVI melanoma 15.2% | SK-MEL-28 melanoma 49.4%

CC(=O)OCC1OC(OC(C)=O)C(OC(C)=O)C(OC(C)=O)C1OC(C)=O (stereo not given)
inactive: HCT-15 colon 98.2% and 104% | HT29 colon 110% and 115% | SNB-75 CNS 67.1% and 98.6% | SNB-19 CNS 102% and 106% | U251 CNS 95.6% and 96% | PC-3 prostate 105% and 104% | SK-MEL-5 melanoma 102% and 100% | UACC-62 melanoma 109% and 99.9% | LOX IMVI melanoma 96.9% and 97.3% | SK-MEL-28 melanoma 103% and 109%

CCCCNc1ccc(Nc2ccccc2)cc1
inactive: HCT-15 colon 94.6% | HT29 colon 51.5% | SNB-75 CNS 84.2% | SNB-19 CNS 76.4% | U251 CNS 34.8% | PC-3 prostate 50.8% | SK-MEL-5 melanoma 67.3% | UACC-62 melanoma 60.6% | LOX IMVI melanoma 64.9% | SK-MEL-28 melanoma 94.9%

CC1(C)COC(=S)N1
inactive: HCT-15 colon 103% | HT29 colon 104% | SNB-75 CNS 87.4% | SNB-19 CNS 107% | U251 CNS 101% | PC-3 prostate 100% | SK-MEL-5 melanoma 112% | UACC-62 melanoma 93% | LOX IMVI melanoma 99.9% | SK-MEL-28 melanoma 104%

O=C(O)CCCl
inactive: U251 CNS 101%

OCC1OC(O)C(O)C(O)C1O (stereo not given)
inactive: U251 CNS 113%
